Assay [1] concerns Vero E6 infected with SARS-CoV-2. In words: morphology score (similarity to uninfected cells); higher = more like uninfected cells. The following applies: 24 h.
The test system is the same in assay [2]. As to the kind of experiment: SARS-CoV-2 infection rate relative to infected DMSO; higher = more infection, active = 60 or less. The following applies: 24 h.

This passage reports morphology score and SARS-CoV-2 infection rate results from the supplement of paper PMC13380429.

Compound `N#C/C(=C\c1ccc(O)c(O)c1)C(=O)NCCCc1ccccc1` (0.833333 µM) gave a morphology score in assay [1] of -0.0747. Besides, the SARS-CoV-2 infection rate in assay [2] is 119% (inactive).
The matching figures for `O=C(c1ccc(CN2CCOCC2)cc1)N1CCN(C2CC2)CC1` [bavisant] (10 µM): -0.0555 and 100% (inactive).
The matching figures for `C[C@@H]1CN([C@H]2CC[C@](C#N)(c3ccc(F)cc3)CC2)CC[C@]1(C(=O)O)c1ccccc1` [levocabastine] (10 µM): -0.0824 and 112% (inactive).
The matching figures for `CC(C)CCNc1ncccc1C(=O)N1CCN(Cc2ccccc2)CC1` (10 µM): -0.0116 and 114% (inactive).
In assay [1], `Cc1cccc(C)c1NC(=O)CN1CCN(CCCC(c2ccc(F)cc2)c2ccc(F)cc2)CC1` [lidoflazine] (10 µM) returned a morphology score of 0.34. In addition, in assay [2], the SARS-CoV-2 infection rate is 76.5% (inactive).
The matching figures for `CCc1c(C(=O)NCCc2ccc(N3CCCCC3)cc2)[nH]c2ccc(Cl)cc12` (10 µM): -0.0889 and 124% (inactive).
`CN1CCC(=C2c3ccccc3CCn3c(C=O)cnc32)CC1` [alcaftadine] (10 µM) had a morphology score in assay [1] of 0.0541. Moreover, the SARS-CoV-2 infection rate in assay [2] was 93.5% (inactive).
`CNC(=O)O[C@H]1COc2ccc(N3CCN(C4COC4)CC3)cc2[C@@H]1NC(=O)c1ccc(F)cc1` (10 µM) had a morphology score in assay [1] of 0.123. Further, in assay [2], the SARS-CoV-2 infection rate is 95.5% (inactive).
Compound `O=C(O)CCc1c[nH]c2ccccc12` (10 µM) yielded a morphology score in assay [1] of 0.0821. In assay [2], the SARS-CoV-2 infection rate was 104% (inactive).
In turn, `CN(CCOc1ccc(NS(C)(=O)=O)cc1)CCc1ccc(NS(C)(=O)=O)cc1` [dofetilide] (10 µM) came in with a morphology score in assay [1] of 0.059. For the same compound, the SARS-CoV-2 infection rate in assay [2] was 112% (inactive).
The matching figures for `Cc1ccc2c(c1)[C@H]1CN(C)CC[C@H]1N2` [stobadine] (10 µM): 0.0748 and 98% (inactive).
The matching figures for `Cc1c(F)cccc1NC(=O)Nc1ccc(Cl)c(S(=O)(=O)[C@H]2CCCNC2)c1O` [danirixin] (10 µM): 0.19 and 98% (inactive).
The matching figures for `C1=Cc2cccc(OCC3CNCCO3)c2C1` (stereo not given) [indeloxazine] (10 µM): -0.319 and 106% (inactive).
For the compound `CCNC(=O)[C@@H]1CCCN1C(=O)[C@H](CCCNC(=N)N)NC(=O)[C@H](CC(C)C)NC(=O)[C@@H](CC(C)C)NC(=O)[C@H](Cc1ccc(O)cc1)NC(=O)[C@H](CO)NC(=O)[C@H](Cc1c[nH]c2ccccc12)NC(=O)[C@H](Cc1c[nH]cn1)NC(=O)[C@@H]1CCC(=O)N1` [leuprolide] (10 µM), in assay [1], the morphology score is -0.258. For the same compound, the SARS-CoV-2 infection rate in assay [2] was 118% (inactive).
The matching figures for `Cc1cc(-c2ccc(CC(=O)Nc3ccc(-c4cccnc4)cc3)cc2)ccn1` (10 µM): 0.392 and 75.5% (inactive).
The matching figures for `CCOc1cc(C(=O)Nc2ccc(Cl)c(-c3nc4ccccc4[nH]3)c2)cc(OCC)c1OCC` (10 µM): -0.0242 and 100% (inactive).
The matching figures for `CCN(CC)Cc1cc(Nc2ccnc3cc(Cl)ccc23)ccc1O` [amodiaquine] (10 µM): 0.839 and 17.5% (active).
`Cn1c(=O)cc(N2CCC[C@@H](N)C2)n(Cc2cc(F)ccc2C#N)c1=O` [trelagliptin] (10 µM) came in with a morphology score in assay [1] of 0.194. Also, the SARS-CoV-2 infection rate in assay [2] is 99% (inactive).
The matching figures for `CCN(CC)CC#CCOC(=O)C(O)(c1ccccc1)C1CCCCC1` (stereo not given) [oxybutynin] (10 µM): 0.299 and 98% (inactive).
`C#Cc1cccc(Nc2ncnc3cc(OCCOC)c(OCCOC)cc23)c1` [erlotinib] (10 µM) had a morphology score in assay [1] of -0.159. In addition, the SARS-CoV-2 infection rate in assay [2] is 116% (inactive).
In turn, `Nc1nnc(Sc2ncc([N+](=O)[O-])s2)s1` (0.833333 µM) yielded a morphology score in assay [1] of 0.248. Also, in assay [2], the SARS-CoV-2 infection rate is 90.5% (inactive).
The matching figures for `COc1cc(N)c(Cl)cc1C(=O)OCCN1CCCCC1` (10 µM): 0.128 and 110% (inactive).
The matching figures for `CC(=O)N[C@@H](Cc1ccc(O)cc1)C(=O)O` [N-acetyl-tyrosine] (10 µM): -0.058 and 114% (inactive).
The matching figures for `C[C@@H](c1nc(-c2ccc(C#N)cc2)cs1)[C@](O)(Cn1cncn1)c1ccc(F)cc1F` [ravuconazole] (10 µM): 0.0292 and 107% (inactive).
Consider `CCC(=O)O[C@@H]1CC(=O)O[C@H](C)C/C=C/C=C/[C@H](OC(C)=O)[C@H](C)C[C@H](CC=O)[C@H](O[C@@H]2O[C@H](C)[C@@H](O[C@H]3C[C@@](C)(OC(C)=O)[C@@H](OC(=O)CC)[C@H](C)O3)[C@H](N(C)C)[C@H]2O)[C@H]1OC` [miocamycin] (10 µM), for which, in assay [1], the morphology score is -0.0251. In addition, the SARS-CoV-2 infection rate in assay [2] was 110% (inactive).
The matching figures for `CN(C(=O)Cc1ccccc1)[C@H](CN1CCCC1)c1ccccc1` (10 µM): 0.0751 and 102% (inactive).
The matching figures for `CS(=O)(=O)c1ccc(C2=C(c3ccccc3)C(=O)OC2)cc1` [rofecoxib] (10 µM): 0.0705 and 96.5% (inactive).
The matching figures for `C=CC(C)(C)c1cc(/C=C/C(=O)c2ccc(O)cc2)c(OC)cc1O` [licochalcone-A] (10 µM): -0.0626 and 114% (inactive).
As for `COc1ccc2cc(OCC3(C(=O)O)CN(C(=O)c4ccc(F)cc4)C3)ccc2c1` (10 µM), in assay [1], the morphology score turned out to be 0.0418. Further, in assay [2], the SARS-CoV-2 infection rate was 110% (inactive).
`Nc1cc(N2CCCCC2)nc(N)[n+]1[O-]` [minoxidil] (10 µM) yielded a morphology score in assay [1] of 0.0795. Further, the SARS-CoV-2 infection rate in assay [2] is 104% (inactive).
The matching figures for `CO[C@]12C[C@@H](COC(=O)c3cncc(Br)c3)CN(C)[C@@H]1Cc1cn(C)c3cccc2c13` [nicergoline] (10 µM): 0.275 and 81% (inactive).
With `Cc1cccc(C)c1NC(=O)CN1CCCC1=O` [nefiracetam] (10 µM), the morphology score in assay [1] came out at 0.0495. In addition, the SARS-CoV-2 infection rate in assay [2] was 113% (inactive).
The matching figures for `C[C@]12CC[C@H](O)C[C@H]1CC[C@@H]1[C@@H]2C[C@@H](O)[C@]2(C)[C@@H](C3=CC(=O)OC3)CC[C@]12O` [digoxigenin] (0.833333 µM): -0.000579 and 99.5% (inactive).
The matching figures for `CCC(=O)O[C@@](Cc1ccccc1)(c1ccccc1)[C@@H](C)CN(C)C` [levopropoxyphene] (10 µM): -0.0577 and 109% (inactive).
With `CCOC(=O)C1=CCCC[C@H]1S(=O)(=O)Nc1ccc(F)cc1Cl` [resatorvid] (10 µM), in assay [1], the morphology score came out at 0.0683. For the same compound, the SARS-CoV-2 infection rate in assay [2] is 99.5% (inactive).
The matching figures for `N#Cc1c(O)c2c(-c3ccc(-c4ccccc4O)cc3)csc2[nH]c1=O` (10 µM): 0.0882 and 106% (inactive).
In assay [1], `O=c1cc(-c2ccccc2)oc2cc(O)c(O)c(O)c12` [baicalein] (10 µM) came in with a morphology score of 0.196. The SARS-CoV-2 infection rate in assay [2] is 85% (inactive).
`Nc1ncnc2c1c(COc1cccc(Cl)c1)nn2C1CCOCC1` (10 µM) came in with a morphology score in assay [1] of 0.00558. Further, the SARS-CoV-2 infection rate in assay [2] was 104% (inactive).
The matching figures for `NCCCCN(Cc1nc2ccccc2[nH]1)[C@H]1CCCc2cccnc21` (10 µM): 0.0412 and 102% (inactive).
The matching figures for `Cc1c(C(=O)NN2CCCCC2)nn(-c2ccc(Cl)cc2Cl)c1-c1ccc(I)cc1` (10 µM): 0.254 and 93% (inactive).
The matching figures for `OB1OCc2cc(Cl)ccc21` (10 µM): -0.0961 and 106% (inactive).
In the case of `Cn1c(=O)n(-c2ccc(C(C)(C)C#N)cc2)c2c3cc(-c4cnc5ccccc5c4)ccc3ncc21` (10 µM), the morphology score in assay [1] was determined as 0.0712. Moreover, the SARS-CoV-2 infection rate in assay [2] was 98% (inactive).
The matching figures for `CN1CCCN=C1/C=C/c1cccs1` [pyrantel-pamoate] (10 µM): 0.103 and 93.5% (inactive).
The matching figures for `Oc1c(CN2CCCC2)cc(COCc2ccccc2)c2cccnc12` (10 µM): 0.0259 and 104% (inactive).
The matching figures for `COc1ccnc2[nH]cc(C(=O)C(=O)N3CCN(C(=O)c4ccccc4)C[C@H]3C)c12` (10 µM): -0.0708 and 99% (inactive).
On to `COc1ccc(-c2nc(-c3ccc(-c4cccc(Cl)c4)o3)[nH]c2-c2ccc(OC)cc2)cc1` [neurodazine] (10 µM), for which, in assay [1], the morphology score came to 0.198. In addition, the SARS-CoV-2 infection rate in assay [2] is 70% (inactive).
The matching figures for `NC[C@H]1O[C@H](O[C@H]2[C@H](O)[C@@H](O[C@H]3O[C@H](CO)[C@@H](O)[C@H](N)[C@H]3O)[C@H](N)C[C@@H]2N)[C@H](N)[C@@H](O)[C@@H]1O` [bekanamycin] (10 µM): 0.0989 and 103% (inactive).
Turning to `C[N+](C)(C)CC[N+]1(C)Cc2c(Cl)c(Cl)c(Cl)c(Cl)c2C1` [chlorisondamine-diiodide] (10 µM), the morphology score in assay [1] amounted to 0.224. Also, the SARS-CoV-2 infection rate in assay [2] is 90.5% (inactive).
The matching figures for `CCCCCCCCCCCCCC(=O)OC(C)C` [isopropyl-myristate] (10 µM): 0.235 and 95.5% (inactive).
In assay [1], `O=C(/C=C\n1cnc(-c2cc(C(F)(F)F)cc(C(F)(F)F)c2)n1)N1CC(F)(F)C1` (10 µM) returned a morphology score of -0.303. Also, in assay [2], the SARS-CoV-2 infection rate was 116% (inactive).
Consider `Cc1nnc(C[C@@H]2C=C(c3ccc(Cl)cc3)c3ccccc3-n3c(C)nnc32)o1` (0.833333 µM), for which the morphology score in assay [1] is -0.106. Besides, the SARS-CoV-2 infection rate in assay [2] is 108% (inactive).
The matching figures for `N=C(NCCC[C@H](N)C(=O)O)N[N+](=O)[O-]` [NG-nitro-arginine] (10 µM): -0.0213 and 108% (inactive).
The compound `COc1ccc(/C=C\c2cc(OC)c(OC)c(OC)c2)cc1O` [combretastatin-A-4] (10 µM) gave a morphology score in assay [1] of 0.000765. Besides, the SARS-CoV-2 infection rate in assay [2] was 98.5% (inactive).
The matching figures for `N#Cc1cnc2c(Cl)cc(NCc3cn(CCN4CCCCCC4)nn3)cc2c1Nc1ccc(F)c(Cl)c1` [cot-inhibitor-1] (10 µM): 0.16 and 104% (inactive).
The matching figures for `CC(=O)[C@@]1(O)CC[C@H]2[C@@H]3C[C@H](C)C4=CC(=O)C=C[C@]4(C)[C@@]3(F)[C@@H](O)C[C@@]21C` [fluorometholone] (10 µM): 0.02 and 110% (inactive).
For the compound `O=C(O)c1cc(-c2ccc(F)cc2F)ccc1O` [diflunisal] (10 µM), in assay [1], the morphology score is -0.15. Moreover, the SARS-CoV-2 infection rate in assay [2] is 110% (inactive).
The matching figures for `CCCCNC(=O)[C@@H]1Cc2ccccc2N1C(=O)[C@@H](N)CC` [butabindide] (10 µM): 0.203 and 86.5% (inactive).
In assay [1], `O=C(O)CCC(=O)O` [succinic-acid] (10 µM) displayed a morphology score of -0.0828. Moreover, in assay [2], the SARS-CoV-2 infection rate is 106% (inactive).
The matching figures for `CCC1NC(=O)c2cc(S(N)(=O)=O)c(Cl)cc2N1` (stereo not given) [quinethazone] (10 µM): 0.339 and 88% (inactive).
`O=C(Nc1cc(C(F)(F)F)ccc1O)Nc1cc(C(F)(F)F)ccc1O` (10 µM) had a morphology score in assay [1] of 0.119. The SARS-CoV-2 infection rate in assay [2] is 104% (inactive).
